Results: PubChem BioAssay (NCI)
This is part of a sample that, as a whole, favours compounds with a hit. Of some 83,000 tested, about 20% had one in any assay.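 Negative percent growth values reflect cell death: -40 means 40% of the cells present at the start died, and -100 means all died.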 Active and inactive are the calls of the source. The calls were made as follows: active = growth percent below 10; inactive = the rest.

system: HCC-2998 colon; assay: NCI-60 one-dose screen, 48 h (100 = growth as untreated, 0 = no growth, -100 = all killed); conditions: 10 µM unless noted

Structure (SMILES) | growth
O=C(Nc1ccc(Nc2cc(Nc3ccccc3)ncn2)cc1)Nc1cc(C(F)(F)F)ccc1F | 93.7% (inactive)
Nc1cccc(-c2nc3sccn3c2-c2ccnc(NCCCNS(=O)(=O)c3ccc(C(F)(F)F)cc3)n2)c1 | 18.1% (inactive)
O=C(Nc1ccc(F)cc1)Nc1ccc(CCO)cc1 | 108% (inactive)
COc1ccc(CCN2CCCn3c2nc2ccccc2c3=O)cc1 | 8.36% (active)
CCOC(=O)/C=C/C(=O)[C@H](CC(C)C)NC(=O)[C@H](Cc1ccccc1)NC(=O)OCc1ccccc1 | 99.2% (inactive)
Cn1c2c(Cl)c(Cl)ccc2c2ccn3c(=O)c4ccccc4nc3c21 | 100% (inactive)
C[C@@H]1CC[C@@H]2[C@@H]1[C@H](OC(=O)/C=C/c1ccccc1)[C@]1(C3CCCCC3)C[C@@H](OC(=O)CO)[C@@]2(C)O1 | 78% (inactive)
CC#Cc1nc2ccccc2c(=O)[nH]1 | 13.7% (inactive)
CCCCN(CC)CCCCCCCCCCN1CCCc2cc(OC)ccc21 | -26% (active)
CC[C@H](Nc1nc(N)nc(C)c1C#N)c1nc2cccc(NCc3ccc(C(=O)NO)cc3)c2c(=O)n1-c1ccccc1 | 28.3% (inactive)
OC(c1cccc(C(F)(F)F)c1)c1cnccc1NC1CCCCCC1 (stereo unspecified) | -70.1% (active)
CC(=O)Nc1ccc2c(c1)c(NC(C)=O)nn2C(=O)Nc1ccc(Cc2ccccc2)cc1 | 78.8% (inactive)
COc1cc(/C=N/N(C)C)ccc1O | 107% (inactive)
CCC(c1ccccc1)C(CC)c1ccc(O)c(O)c1 (stereo unspecified) | 97.5% (inactive)
COc1cc(C2CC(=O)c3c(C)nn(-c4nc5ccccc5[nH]4)c3C2)cc(OC)c1OC (stereo unspecified) | 82.4% (inactive)
COc1ccc(S(=O)(=O)NCCCNc2cc(-c3c(-c4cccc(OC)c4)nc4sccn34)ccn2)cc1 | 70.7% (inactive)
COc1cccc(-c2cn3c(ccc4ccccc43)n2)c1 | 68.8% (inactive)
COC(=S)SCN(CSC(=S)OC)c1ccc(Cl)cc1 | 100% (inactive)
COc1nc2c(cc1S(=O)(=O)c1ccccc1)CCc1c-2cnn1-c1ccc(Cl)cc1 | 92.9% (inactive)
O=c1ccc2cc3ccccc3cc2[nH]1 | 83.3% (inactive)
COc1cnc2c(c1)C(=O)c1c-2n(CCCN2CCNCC2)c(=O)c2cc([N+](=O)[O-])ccc12 | 36.2% (inactive)
CC1=N/C(=C\c2cccc(Br)c2)C(=O)O1 | 111% (inactive)
O=C(Nc1nc(-c2ccccc2)cc(-c2ccc(Cl)cc2)n1)c1ccncc1 | 102% (inactive)

system: KM12 colon; assay: as above; conditions: 10 µM unless noted

Structure (SMILES) | growth
COc1ccc2nc3cc(Cl)ccc3c(N3CCN(c4ccnc(N5CCN(C)CC5)n4)CC3)c2c1 | 36% (inactive)
Cc1cccc(NC(=O)c2sc3nc4c(cc3c2N)C(=O)CCC4)c1 | 21.4% (inactive)
C=C1CCC2C3(C)COC(c4cccc(Cl)c4)OC3CCC2(C)C1/C=C/C1=CCOC1=O (stereo unspecified) | 74.3% (inactive)
COC(=O)[C@H](C(C)C)n1c(=O)c2cc(OC)c(OC)cc2c2cnc3[nH]ccc3c21 | 18.4% (inactive)
O=C(/C=C/c1cc2ccccc2[nH]c1=O)/C=C/c1cc2ccccc2[nH]c1=O | -83.7% (active)
CC1=C(NCCN2CCCC2)C(=O)c2c(OCc3cccc(Cl)c3)cccc2C1=O | 81% (inactive)
Cn1c2ccccc2c2c3c(c4c5ccccc5[nH]c4c21)C(=O)N(N)C3=O | 62.8% (inactive)
C/C=C/C(N)=O | 103% (inactive)
CN1CCN(Cc2ccc(NC(=O)c3[nH]ncc3Nc3ncnc4c3CCC4)cc2)CC1 | 6.55% (active)
COc1cc(OC)c(/C=C/c2cc[n+](C)c3ccccc23)c(OC)c1 | -19.9% (active)
Clc1cccc(Nc2nc(Nc3cnc4ccccc4c3)c3[nH]cnc3n2)c1 | 92.8% (inactive)
Oc1ccccc1/C=N/Nc1ccc2ccccc2n1 | 46.3% (inactive)
COc1ccc(/C=C2\N=C3Sc4cc(Cl)ccc4C(=O)N3C2=O)cc1 | 104% (inactive)
Cc1cc(N/N=C/c2nc(-c3ccc(Cl)cc3)oc2C)c2cc(Cl)ccc2n1 | 53.6% (inactive)
NS(=O)(=O)c1ccc(Nc2nc3n[nH]c(Nc4ccccc4)c3c(=O)[nH]2)cc1 | 100% (inactive)
O=C(Nc1ccc(Nc2cc(Nc3ccccc3)ncn2)cc1)Nc1cc(C(F)(F)F)ccc1F | 23.3% (inactive)
Nc1cccc(-c2nc3sccn3c2-c2ccnc(NCCCNS(=O)(=O)c3ccc(C(F)(F)F)cc3)n2)c1 | 1.52% (active)
O=C(Nc1ccc(F)cc1)Nc1ccc(CCO)cc1 | 108% (inactive)
COc1ccc(CCN2CCCn3c2nc2ccccc2c3=O)cc1 | 14.7% (inactive)

Structure (SMILES) | growth
CCOC(=O)/C=C/C(=O)[C@H](CC(C)C)NC(=O)[C@H](Cc1ccccc1)NC(=O)OCc1ccccc1 | 94.5% (inactive)
Cn1c2c(Cl)c(Cl)ccc2c2ccn3c(=O)c4ccccc4nc3c21 | 103% (inactive)
C[C@@H]1CC[C@@H]2[C@@H]1[C@H](OC(=O)/C=C/c1ccccc1)[C@]1(C3CCCCC3)C[C@@H](OC(=O)CO)[C@@]2(C)O1 | 69.1% (inactive)
CC#Cc1nc2ccccc2c(=O)[nH]1 | 41.1% (inactive)
CCCCN(CC)CCCCCCCCCCN1CCCc2cc(OC)ccc21 | -1.91% (active)
CC[C@H](Nc1nc(N)nc(C)c1C#N)c1nc2cccc(NCc3ccc(C(=O)NO)cc3)c2c(=O)n1-c1ccccc1 | 0.659% (active)
OC(c1cccc(C(F)(F)F)c1)c1cnccc1NC1CCCCCC1 (stereo unspecified) | 3.96% (active)
CC(=O)Nc1ccc2c(c1)c(NC(C)=O)nn2C(=O)Nc1ccc(Cc2ccccc2)cc1 | 85.9% (inactive)
COc1cc(/C=N/N(C)C)ccc1O | 103% (inactive)
CCC(c1ccccc1)C(CC)c1ccc(O)c(O)c1 (stereo unspecified) | 90.9% (inactive)
COc1cc(C2CC(=O)c3c(C)nn(-c4nc5ccccc5[nH]4)c3C2)cc(OC)c1OC (stereo unspecified) | 102% (inactive)
COc1ccc(S(=O)(=O)NCCCNc2cc(-c3c(-c4cccc(OC)c4)nc4sccn34)ccn2)cc1 | 39.6% (inactive)
COc1cccc(-c2cn3c(ccc4ccccc43)n2)c1 | 34.6% (inactive)
COC(=S)SCN(CSC(=S)OC)c1ccc(Cl)cc1 | 98.2% (inactive)
COc1nc2c(cc1S(=O)(=O)c1ccccc1)CCc1c-2cnn1-c1ccc(Cl)cc1 | 109% (inactive)
O=c1ccc2cc3ccccc3cc2[nH]1 | 101% (inactive)
COc1cnc2c(c1)C(=O)c1c-2n(CCCN2CCNCC2)c(=O)c2cc([N+](=O)[O-])ccc12 | -75.5% (active)
CC1=N/C(=C\c2cccc(Br)c2)C(=O)O1 | 106% (inactive)
O=C(Nc1nc(-c2ccccc2)cc(-c2ccc(Cl)cc2)n1)c1ccncc1 | 100% (inactive)
